Source: PubChem (National Center for Advancing Translational Sciences (NCATS))
This is a sample that favours compounds with a hit; in the whole collection about 6.2% have one here.
MARV entry inh: blocks Marburg virus binding to or entry into cells | Marburg virus pseudotyped entry inhibition, cell reporter | Potency, µM (titrated, usually from 37.8 µM), for the others: top-dose activity change, negative = inhibition, actives largely listed as inhibitors | actives 1.8% (n = 300,000); calls by dose curve; tested in HEK293 cells; note: potency is the fitted concentration of half-maximal effect
HCMV inh: inhibitors of human cytomegalovirus | HFF cells, HCMV-luciferase reporter, 72 h; active compounds read low | activity change, negative = inhibition, % at 57.5 µM | actives 4.5% (n = 410,000) | AID 1259415; in the data active = activity change below about -60%; inconclusive = no clear call, values can overlap the other calls; inactive = above about -39%
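Steps: HFFs plated, 16 h 37C; compounds added; HCMV-luciferase added to MOI 1 PFU/cell; 72 h 37C; OneGlo reagent, 5 min room temperature; luminescence read, normalized to controls.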
FMDV inh: foot and mouth disease virus antiviral activity | AID 1159524 | FMDV antiviral cell-based qHTS | actives 1.2% (n = 410,000) | Potency, µM (titrated, usually from 57.9 µM), inactives show at the top dose activity change, negative = inhibition, most hits filed as inhibitors; calls by dose curve; tested in HEK293T cells; note: read-out not given here; potency is the fitted concentration of half-maximal effect; nearly all actives have a fitted effect of over 45% in size
LASV entry inh: blocks Lassa virus binding to or entry into cells; Lassa virus pseudotype entry inhibition, cell reporter; Potency, µM (highest dose often 37.9 µM), for the others: top-dose activity change, negative = inhibition, actives largely listed as inhibitors; actives 1.2% (n = 300,000); calls by dose curve; tested in HEK293 cells; note: potency is the fitted concentration of half-maximal effect; nearly all actives have a fitted effect of over 50% in size
Numbers without * were called inactive; ? = inconclusive; / = not tested or not shown; + = active, no number; ! = not active in a repeat; [ ] = another dose, or the depositor's remark. % is set by controls: 0 for no effect and ±100 for the full control effect.

SMILES | MARV entry inh | HCMV inh | FMDV inh | LASV entry inh
CCC(C)Oc1ccc(C(=O)Nc2ccc(CN3CCOCC3)cc2)cc1 (configuration not stated) | / | -79.6* | ? | /
CCCC1CCC(c2ccc(C(=O)NN)cc2)CC1 (configuration not stated) | -19.0% | -78.8* | -19.0% | ?
CC1Sc2ccc(S(=O)(=O)NCCc3ccccc3)cc2NC1=O (configuration not stated) | / | + | 53.5% | /
O=C(CCS(=O)(=O)c1ccc(Br)cc1)Nc1ccc(Cl)c(C(F)(F)F)c1 | / | ? | -13.7% | -19.5%[46.1 µM]
CC(=O)Nc1ccc(NC(=O)c2cc(=O)c3ccccc3o2)cc1 | 4.8%[46.1 µM] | -84.6*! | -1.5% | -3.3%[46.1 µM]
CC1CN(C(=O)c2cccc(COc3ccc(Br)cc3)c2)CC(C)O1 (configuration not stated) | ? | -77.7* | -15.3% | ?
Cn1c(SCc2ccccc2)nnc1-c1cnccn1 | ? | -61.2* | 60.0% | -1.5%
CON(C)C(=O)/C=C/[C@@H](CC1CCCC1)NC(=O)C(F)(F)F | / | -14.4 | / | /
O=C1C=CC2(O[C@H](c3ccccc3)[C@@H](c3ccccc3)O2)[C@H](Sc2ccccc2O)C1 | ? | -99.5* | 7.94µM* | 6.31µM*
C(=C\c1ccccc1)/CN1CCN(C(c2cc3ccccc3o2)c2nnnn2Cc2ccccc2)CC1 (configuration not stated) | / | 0.1 | 5.2% | /
O=c1oc2ccccc2c2c1C(O)CO2 (configuration not stated) | / | -38.4 | -26.1% | /
O=C(Cn1c(=O)n(-c2ccc(Cl)cc2)c(=O)c2c3c(sc21)CCC3)c1ccc(F)cc1 | ? | -29.9 | -15.9% | -1.6%[46.1 µM]
COc1cc(-c2cnc3c(NC=O)cc(-c4ccccc4Cl)cn23)cc(OC)c1OC | / | -77.1* | -23.3% | /
CCOc1cc(C(=O)N2CCc3c([nH]c4ccccc34)C2c2ccccc2)cc(OCC)c1OCC (configuration not stated) | / | -19.0 | -1.5% | ?
Oc1[nH]c2ccc(Br)cc2c1N=NC(=S)N1CCOCC1 | / | -100.2* | 3.16µM* | /
[N-]=[N+]=NC1C[C@H](n2ccc(=O)[nH]c2=O)O[C@@H]1CO (some centres not stated) | -2.8% | -65.8* | -19.3% | -9.5%
Cc1cnc(Nc2nc3ccccc3o2)nc1C(=O)Nc1cccc(C(F)(F)F)c1 | -21.5% | -73.7* | 3.3% | 0.4%
c1ccc(C2CCC(N3CCN(c4ccccc4)CC3)CC2)cc1 (configuration not stated) | ? | / | -16.4% | 2.82µM*
COc1ccc(CCNC2=C(Cl)C(=O)N(CCc3ccccc3)C2=O)cc1OC | ? | -14.8 | 22.4µM* | -26.2%
CCCN1CCC(NC(=O)Nc2cc(Cl)ccc2OC)CC1 | / | 8.8 | -12.4% | /
Cc1ccccc1C(=O)N1CCc2c(cnc(C)c2CNC(=O)c2ccc3c(c2)OCO3)C1 | / | / | -16.1% | /
CC(C)(C)C(=O)Cn1c(=N)n(Cc2ccccc2)c2ccccc21 | ? | -16.9 | -23.8% | 3.2%
COc1ccccc1CN1CCOc2ccc(CN3CCCCC3CO)cc2C1 (configuration not stated) | / | / | -3.3% | /
O=c1cnc2cnc(OCc3ccccc3)nc2n1CCc1ccccc1 | / | / | -20.4% | /
C[C@@H](c1ccccc1)N1C[C@H](COCc2ccccc2)Oc2cc(N3CC[C@H](N(C)C)C3)ccc2S1(=O)=O | / | -60.5* | 11.9% | /
SMILES | MARV entry inh | HCMV inh | FMDV inh | LASV entry inh
COc1ccc(-n2c(=O)c3c4c(sc3n(Cc3ccc(F)cc3)c2=O)CN(C(C)=O)CC4)c(OC)c1 | 34.7%[46.1 µM] | 12.2 | -6.3% | /
COC(=O)Cc1c(CSc2ccccc2)oc2ccc(O)c(CN(C)C)c12 | 0.3%[46.1 µM] | ? | -21.1% | -22.9%[46.1 µM]
CCCC(=O)OC[C@H]1CN(C2CCCC2)S(=O)(=O)c2c(Oc3ccc(C(C)(C)C)cc3)cccc2O1 | / | 4.4 | / | /
COCCNc1ccc(-c2nc(-c3ccccn3)no2)cc1[N+](=O)[O-] | 9.4%[46.1 µM] | 106.8 | -10.1% | -13.7%[46.1 µM]
CCN(CC)CCNC(=O)c1ccc2c(=O)n3nc(Nc4ccccc4)sc3nc2c1 | / | -90.5* | -7.7% | 14.7%[46.1 µM]
Nc1[nH]c(C(=O)c2ccc(Br)cc2)c(-c2ccc(Cl)cc2[N+](=O)[O-])c1C(=O)NCCc1c[nH]c2ccccc12 | / | 9.1 | / | /
Cc1ccc(CC2(OCCN(C)C)CCC(C(C)(C)C)CC2)cc1 (configuration not stated) | 10µM* | ? | ? | ?
CCOc1cc2[nH]c(=O)n(CCC(=O)N3CCN(c4ccccc4)CC3)c(=O)c2cc1OCC | / | -2.5 | -20.9% | 15.2%[46.1 µM]
N#Cc1cccc(NC(=O)N2CCC3(CC2)CCN(C(=O)c2cccc(F)c2)CC3)c1 | / | / | -9.1% | /
Cc1ccc(Oc2nc3c(c(=O)n(Cc4ccccc4F)c(=O)n3C)n2C)cc1 | ? | -15.1 | 20µM* | -9.5%
COc1ccc(CN2CCN(c3ccccc3)CC2)c(C)c1C | ? | -19.0 | -15.9% | 10.3µM*
CCCN1[C@@H]2c3cccc(=O)n3C[C@H]1[C@H](CO)[C@H]2C(=O)OC | / | -1.2 | / | /
O=c1c(Cl)c(N2CCN(c3ccc(F)cc3)CC2)cnn1C12CC3CC(CC(C3)C1)C2 | ? | -62.6* | ? | -44.8%
COc1ccc(Cl)cc1NC(=O)CN1CCC(NC(=O)C2CC2)CC1 | ? | -76.5* | -21.4% | -21.1%
Cn1c(=O)n(CCc2ccccc2)c(=O)c2c1nc1n2CCCN1Cc1ccccc1 | ? | 15.7 | 20µM* | 15.8µM*
Cc1ccc(-c2nn3c(C)nnc3s2)cc1NC(=O)c1ccc(-c2cccc(Cl)c2)o1 | 9.2µM* | ? | ? | ?
O=C(NCCc1nnc2n1CCN(Cc1c(F)cccc1F)CC2)c1ccc(F)cc1 | / | / | -1.5% | /
COc1ccc(S(=O)(=O)N2CCN(c3ccccc3OC)CC2)cc1-c1noc(C)n1 | 7.2%[46.1 µM] | ? | -7.7% | 8.5%[46.1 µM]
O=[N+]([O-])c1ccc(/C=C/c2ccc3cccc([N+](=O)[O-])c3n2)cc1 | ? | ? | -10.2% | -15.0%
Cc1c(C(=O)N(C)CC2CCCN(C)C2)cnn1-c1nccc(-c2ccco2)n1 (configuration not stated) | / | / | 19.0% | /
O=C(NC1CC1)[C@@H]1C[C@@H](Sc2nc3ccccc3[nH]2)CN1CC1CCCCC1 | / | / | -9.8% | /
CC1C=CCC2C(=O)N(c3cccc(C(=O)NCc4ccccc4)c3)C(=O)C12 (configuration not stated) | / | 32.1 | -25.9% | /
CCCn1c(=O)c2c(nc3n2CCCN3CCc2ccccc2)n(C)c1=O | ? | -62.3* | ? | -23.5%
Cc1ccc2oc(-c3ccc(NC(=O)c4oc5ccc(Cl)cc5c4C)cc3)nc2c1 | / | 30.4 | -17.9% | 3.9%[46.1 µM]
CCCNC(=O)OC[C@@H]1O[C@H](CCO/N=C\C[C@H]2C=C[C@H](OC(C)=O)[C@@H](COC(C)=O)O2)C=C[C@@H]1Oc1ccc(OC)cc1 | 6.1%[14.2 µM] | / | / | /
SMILES | MARV entry inh | HCMV inh | FMDV inh | LASV entry inh
COCC(=O)N1CCC2(CC1)CCN(C(c1ccccc1)c1ccccc1)CC2 | / | / | -15.0% | /
O=[N+]([O-])c1cccnc1SCc1c(F)cccc1Cl | ? | -13.0 | -16.1% | -2.0%[46.1 µM]
COc1cccc(C(=O)Nc2cccc(OCc3cc(=O)n4c5c(sc4n3)CCCC5)c2)c1 | 3.6%[46.1 µM] | 19.4 | 22.5% | ?
COc1cccc(C(=O)OCC(=O)N2CCc3ccccc32)c1OC | ? | -98.5* | 28.0% | 26.4%
COc1cc(C2CC(=O)c3cnc(N4CCN(Cc5ccccc5)CC4)nc3C2)cc(OC)c1OC (configuration not stated) | ? | 38.4 | 15.8µM* | 23.1µM*
Cc1c(Cl)cccc1NC(=S)NNc1ncc(C(F)(F)F)cc1Cl | 20.6µM* | -102.5* | -18.5% | ?
CC(C)(C)c1ccc(CN(Cc2ccco2)Cc2nnnn2C2CCCC2)cc1 | ? | 6.2 | 4.5% | ?
C[C@H]1CC2C3CCC4=CC(=O)C=C[C@]4(C)[C@@]3(Cl)[C@@H](O)C[C@]2(C)[C@@]1(O)C(=O)CO (some centres not stated) | 6.0% | / | / | -9.7%
Cc1cccc(C)c1NC(=O)CCSCCc1ccccn1 | / | 10.3 | -20.3% | 20.0%[46.1 µM]
